Drawing on PubChem BioAssay AID463173 (ICCB-Longwood Screening Facility, Harvard Medical School, 2010), this text covers survival for 92 compounds.

Molecules are shown by their SMILES. Among all 52,000 compounds or so, about 1,700 (3.3%) were called active. Cut-off read from the data, not from the text of the source: active = survival mostly below about 52% (no sharp cut-off); inactive = mostly above about 56%. Shown is part of a subset that was picked to be rich in actives.

The subject of the experiment is Wild type. The experiment can be described thus: S. aureus survival, RN4220 and DeltatarO strains – OD600, teichoic acid synthesis inhibitors, primary screen (AID 463173). The settings on record: S. aureus RN4220 wild type/DeltatarO growth, OD600, 18 h, active compounds read low, screened at 18.75 µg/mL (by protocol).
For `COc1ccc(-c2cn3nc(N4CCC(C(=O)Nc5ccc(Cl)cc5C)CC4)sc3n2)cc1`, the survival is 78% (inactive). As to `COc1ccc(Cn2c(SCc3ccc(C(=O)NCCc4ccccc4)cc3)nc3cccnc32)cc1`, the survival was 77% (inactive).

Regarding `Cc1cc(C)n(-c2nc3cc(Cl)ccc3nc2Nc2ccc(C)c(F)c2)n1`, the survival was 86% (inactive). For the compound `CCOc1ccccc1C(=O)N(Cc1cc(OC)c(OC)c(OC)c1)c1ccccn1`, the survival is 82% (inactive). As for `COCCn1c(Cc2ccccc2)nnc1SCC(=O)N(C)C`, the figure is 100% (inactive). Take `COc1cc(NC(=O)CC(C)S(=O)(=O)c2cc3c4c(c2)CCN4C(=O)CC3)cc(OC)c1` (configuration not stated): the survival is 76% (inactive).

Take `COc1ccc(CNC(=O)CCc2c(C)c3cc4c(C)coc4c(C)c3oc2=O)cc1OC`: the survival is 82% (inactive). The value for `CCn1c(CN2CCCCC2)nc2cc(NC(=O)COc3ccc([N+](=O)[O-])cc3)ccc21` was 79% (inactive). `O=C(CS(=O)(=O)c1cccc2nsnc12)NCc1ccccc1Cl`: the survival was 136% (inactive). For the compound `COc1cccc(-c2cc(C(=O)NCc3ccccc3)no2)c1`, the survival was 85% (inactive).

Turning to `CCN1CCN(c2c(S(=O)(=O)c3ccc(OC)cc3)cnc3cc(OC)c(OC)cc23)CC1`, the survival was 77% (inactive). `CCC(C(=O)OC(C)C)n1cnc2sc3c(c2c1=O)CCC(C)C3` (configuration not stated): the survival was 71% (inactive).

For the compound `Nc1c(C(=O)c2ccc(F)cc2)sc(Nc2ccccc2F)c1S(=O)(=O)c1ccc(Br)cc1`, the survival was 74% (inactive). As for `Cc1ccc(C)c(CNC(=O)c2ccc3c(c2)nc2n3CCOC2)c1`, the figure is 63% (inactive); as for `COc1ccc(C(=O)Nc2ccc(-c3nnc4n3CCCCC4)cc2)cc1`, -3% (active); as for `O=C(C1CCN(c2nc3ccccc3[nH]2)CC1)N1CCN(c2cccc(Cl)c2)CC1`, 0% (active). As for `CN1C(N)=NC(=O)C1(CO)CO`, the survival is 104% (inactive). As for `Cc1ccc(CNC(=O)CCc2c(C)c3ccc(O)c(C)c3oc2=O)cc1`, the figure is 87% (inactive); as for `CCn1c(=O)c2cc(C(=O)NCCCN3CCN(C)CC3)sc2c2ccccc21`, 124% (inactive). For `COCCCn1c(SCC(=O)NCc2ccccc2)nc2c(sc3ccccc32)c1=O`, the survival was 72% (inactive). Regarding `CC(O)c1nc2ccccc2n1Cc1ccccc1` (configuration not stated), the survival was 100% (inactive). The value for `CCOC(=O)c1cnc2c(C)cccc2c1Nc1ccc(OC(C)C)cc1` was 3% (active); that for `COc1ccc(NC(=O)CSc2c3c(nc4ccc(Cl)cc24)CCCC3)cc1Cl` was 75% (inactive). For the compound `Cc1nn(C(=O)c2cccc([N+](=O)[O-])c2C)c(C)c1S(=O)(=O)N1CCOCC1`, the survival was 64% (inactive). As for `COc1ccccc1N1CCN(c2ncc3c(n2)CCN(Cc2ccccc2F)C3)CC1`, the figure is 67% (inactive); as for `COc1ccc(OCC(=O)Nc2nnc(S(=O)(=O)N3CCc4ccccc43)s2)cc1`, 73% (inactive). Regarding `N#Cc1c(NC(=O)CN2CCCCC2)sc2c1CCC2`, the survival is 109% (inactive). As for `COc1ccc(NC(=O)c2ccc(-c3cccc(Cl)c3C)o2)cc1`, the figure is 44% (inactive); as for `CCOC(=O)C1CCC(CN(Cc2ccc(Cl)cc2)S(=O)(=O)c2cc(Cl)cc(Cl)c2)CC1` (configuration not stated), 59% (inactive); as for `COc1ccc(-c2cc(C(=O)Oc3ccc(Br)cc3)c3ccccc3n2)cc1`, 63% (inactive). The value for `COc1ccc(CNC(=O)c2ccc3c(c2)N(C)C(=O)C2CCCCN32)cc1OC` (configuration not stated) was 59% (inactive). As for `CCCCSc1nnc2c(n1)OC(c1ccc(Br)s1)Nc1ccccc1-2` (configuration not stated), the figure is 9% (active); as for `CCOC(=O)c1cnc2ccc(OC)cc2c1Nc1cccc(C(C)=O)c1`, 2% (active); as for `O=C(CSc1nc2cc3ccccc3cc2[nH]1)Nc1ccc(F)cc1`, 76% (inactive).

On to `CC1CCc2c(sc3nnn(Cc4ccccc4)c(=O)c23)C1` (configuration not stated), for which the survival is 0% (active). Turning to `CC(NC(=O)c1ccc(CSc2nc3ccncc3n2Cc2ccc(F)cc2)cc1)c1ccccc1` (configuration not stated), the survival is 92% (inactive). On to `Cc1ccc(N2CC(NC(=O)Cc3cccs3)CC2=O)cc1` (configuration not stated), for which the survival is 0% (active). Turning to `CCOC(=O)C1CCN(C(=O)CSc2c3c(nc4ccc(Cl)cc24)CCCC3)CC1`, the survival was 56% (inactive). The value for `Cc1ccc(C)c(N(CC(=O)Nc2ccccc2)S(C)(=O)=O)c1` was 99% (inactive); that for `Cc1ccc(O)c(C2=Nc3ccccc3N=C(c3cccc(F)c3)C2)c1` was 139% (inactive); that for `Cc1cc2nc3c(=O)n(C)c(=O)n(C)c3nc2cc1N=CN(C)C` was 77% (inactive).

For `CCOc1ccc(-c2nnc(SCC(=O)c3ccc(Br)cc3)n2-c2ccccc2)cc1`, the survival is 92% (inactive). Regarding `COc1ccc(CNc2nc(-c3ccco3)nn2C(=O)c2ccccc2Cl)cc1`, the survival is 95% (inactive).

In the case of `Fc1ccc(C(NCCc2ccc(Cl)cc2)c2nnc(-c3ccccc3)o2)c(Cl)c1` (configuration not stated), the survival is 3% (active). With `CCc1cccc(CC)c1NC(=O)C(CC)n1nc(C)n2c(cc3cc(C)ccc32)c1=O` (configuration not stated), the survival is 73% (inactive).

Consider `COCCNC(=O)C(=O)NCC(c1ccc2c(c1)OCO2)N1CCOCC1` (configuration not stated), for which the survival is -3% (active).

For `Cc1cc(NC(c2nnc(-c3ccccc3)o2)c2ccccc2F)ccc1Br` (configuration not stated), the survival is 9% (active). On to `CCC(C(=O)Nc1cc(C)ccc1OC)n1nnc(C(=O)OC)c1C(=O)OC` (configuration not stated), for which the survival is 89% (inactive).

For the compound `O=C(Nc1ccc2nc(-c3ccccc3)[nH]c2c1)c1ccco1`, the survival was 1% (active).

As for `Cc1cccc(Nc2nnc(-c3ccc(C)c(S(=O)(=O)N4CCN(C)CC4)c3)c3ccccc23)c1`, the survival is 147% (inactive). As for `Cc1csc2nc(-c3cccc(NC(=O)c4c(F)cccc4F)c3)cn12`, the figure is 121% (inactive); as for `CN(Cc1ccccc1)S(=O)(=O)c1ccc(F)c(C(=O)Nc2cc(Cl)cc(Cl)c2)c1`, 76% (inactive); as for `Cc1cc(C)cc(Nc2nnc(-n3nc(C)cc3C)c3ccccc23)c1`, 86% (inactive). Take `Cc1c(Cl)cccc1NC(=O)Nc1nnc(N(C)C2CCCCC2)s1`: the survival is 111% (inactive). As for `Cc1ccc(C(=O)Nc2c(C)nc3ccccn3c2=O)cc1`, the figure is 88% (inactive). Take `CCCCn1c(SCC(=O)c2ccccc2)nc2c(sc3ccccc32)c1=O`: the survival is -1% (active). For `Cc1ccc(NC(=O)N2CCc3c([nH]c4ccccc34)C2c2ccccc2F)c(Cl)c1` (configuration not stated), the survival is 82% (inactive). Consider `Cc1nn(C(C)(C)C)c(OC(=O)c2c(F)cccc2F)c1Sc1ccccc1`, for which the survival was 117% (inactive).

As to `CCn1c2c(c(=O)n3ncc(C(=O)Nc4ccc(Cl)cc4C)c13)CN(Cc1ccc(OC)cc1)CC2`, the survival is 76% (inactive). Consider `CN1C=CC=C/C1=C1\SC(=S)N(C2CCCCC2)C1=O`, for which the survival is 120% (inactive). As for `CCCN1C(C(=O)c2ccccc2)=C(OC(=O)COc2ccccc2)c2ccccc2S1(=O)=O`, the figure is 72% (inactive). The value for `C1CCC2(C1)OCC1(CO2)COC2(CCCC2)OC1` was 111% (inactive); that for `CCC(=O)N1CCc2cc(S(=O)(=O)NCCC(=O)Nc3ccc(CC)cc3)ccc21` was 73% (inactive); that for `Cc1onc(-c2ccccc2Cl)c1C(=O)Oc1ccc(Br)cc1` was 4% (active).

For the compound `O=C(NCc1cccc(F)c1)c1ccc(NC(=O)c2nsc3ccccc23)cc1`, the survival is -4% (active). The value for `CCc1ccc(S(=O)(=O)Nc2cc3c(cc2N2CCOCC2)n(C)c(=O)c(=O)n3C)cc1` was 1% (active); that for `Cc1cccc(NC(=O)NCCn2c(=O)oc3ccc(C)cc32)c1` was 88% (inactive); that for `Cn1c(=O)n(-c2ccc(F)c(Cl)c2)c(=O)c2sc3ccccc3c21` was 96% (inactive). The value for `Cc1noc2nc(C(=O)O)nc(N3CCCCC3)c12` was 73% (inactive); that for `Cc1ccc(C)c(N2CCN(C(=O)C3CCCN(Cc4nc(-c5cccc(Cl)c5)oc4C)C3)CC2)c1` (configuration not stated) was 81% (inactive). As for `CCc1ccc2ncc3c(-c4ccccc4)nn(-c4ccccc4)c3c2c1`, the figure is 7% (active); as for `COc1ccccc1NC(=O)Cn1nc2c3cc(F)ccc3n(Cc3cccc(C)c3)cc-2c1=O`, -4% (active).

Take `CCOc1ccc(C(=O)c2cnc3ccc(Cl)cc3c2S(=O)(=O)c2ccc(C)cc2)cc1`: the survival was 86% (inactive). The value for `COc1cc2ccccc2cc1C(=O)Nc1cccc(-c2nc3cc(C)c(C)cc3o2)c1` was 58% (inactive); that for `O=C(Nc1ccc(NC(=O)c2cccs2)cc1)c1cccs1` was 113% (inactive); that for `CC(=O)c1cccc(Nc2ccc3cc(S(=O)(=O)N4CCCC4)ccc3n2)c1` was 73% (inactive). For the compound `COc1ccc(CNc2nc(-c3ccc(Cl)cc3)nn2S(=O)(=O)c2ccc(C)cc2)cc1`, the survival was 64% (inactive). The value for `Cc1ccc(NC(=O)CSc2nc3ccccc3n2CC(=O)N(C)C2CCCCC2)cc1C` was 78% (inactive). Consider `Cc1ccc(NC(=O)C(Cc2c[nH]c3ccccc23)NC(=O)OCC(C)C)cc1` (configuration not stated), for which the survival is 54% (inactive). As for `CCOC(=O)c1ccc(CNS(=O)(=O)c2c(C)ccc3nsnc23)o1`, the figure is 105% (inactive).

Turning to `Cc1ccc(CNC(=O)CSCc2nc(-c3ccc(Cl)cc3)oc2C)cc1`, the survival is 88% (inactive).

With `O=C(Nc1ccc(N2CCC(N3CCCCC3)CC2)c(C(=O)O)c1)c1ccc(Br)cc1`, the survival is 75% (inactive). Regarding `Cc1ccc(Nc2nc(Nc3ccc(C)c(C)c3)nc(N3CCOCC3)n2)cc1C`, the survival is 73% (inactive). As for `Cc1ccc(CN2CCC(CNC(=O)Nc3ccc(C)c(C)c3)C2)cc1` (configuration not stated), the figure is 94% (inactive).

Regarding `O=C(CCC1CCCC1)N1CCN(C(=O)Cc2ccccc2)CC1`, the survival was 94% (inactive). As for `CC1=C(C(=O)Nc2cccc(C(F)(F)F)c2)C2(CCN(C(C)C)CC2)OC1=O`, the figure is 91% (inactive). Turning to `CCC1CN(C(=O)N2CCC(C(=O)NCc3cccc(OC)c3OC)CC2)c2cc(C)ccc2O1` (configuration not stated), the survival was 106% (inactive). Regarding `COc1cc(OC)c(NC(=O)c2nn(C)c3c2COc2ccccc2-3)cc1Cl`, the survival is 111% (inactive). With `Cc1nc(-c2ccccc2)sc1CCNC(=O)C(=O)Nc1ccc(F)c(Cl)c1`, the survival was 1% (active). As for `CCOC(=O)c1cc(S(=O)(=O)N2CCN(c3ccccc3F)CC2)[nH]n1`, the figure is -6% (active).

In the case of `Cc1nc2nc(NC(=O)c3ccc(F)cc3)[nH]n2c(=O)c1Cc1ccccc1`, the survival was 88% (inactive). On to `COc1ccc(NC(=O)Nc2cccc(-c3cn4cccnc4n3)c2)cc1`, for which the survival was 77% (inactive).
